Source: PubChem BioAssay
This is one part of a sample in which hits are shown more often than they occur.
Tg IFNy HTS: T. gondii growth inhibition under IFN-gamma; Toxoplasma gondii growth in IFN-gamma-treated host cells; active compounds read low; activity change, negative = inhibition, % (concentration not given with the values); hit rate 3.8% among 69,000; in the data active = activity change below about -70%, passing the limit was not always enough;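 note: host cells are HeLa cells infected with Toxoplasma gondii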
An asterisk follows results filed as active; i = inactive; ! = a repeat was not active.

SMILES	Tg IFNy HTS
COc1ccc(C(=O)c2ccc(C)cc2)c(O)c1	98
C[C@H]1CN([C@@H](C)CO)C(=O)c2cc(NC(=O)C3CCCCC3)ccc2O[C@@H]1CN(C)Cc1ccc2c(c1)OCO2	-26
Cc1cccc(COCC23CCCOC2CCN(Cc2ccoc2)C3)n1 (configuration not stated)	i
COc1ccccc1-c1ccc([C@@H]2[C@@H](C#N)N[C@@H]2CO)cc1	23
COc1cccc(C2(O)CCCC3CN(C(=O)c4ccc(-n5cnnc5)cc4)CC32)c1 (configuration not stated)	47
Cc1ccsc1CN(C)c1nc(-c2cccnc2)nc2c1cnn2C	-74*
O=c1cc(O)c2ccccc2n1-c1ccccc1	46
N#Cc1c(=O)[nH]c(O)c2c(=N)oc3ccc(Cl)cc3c12	60
CSc1ccc2c(C)cc(N3CCC(O)(Cn4ccnc4)CC3)nc2c1	-21
CN1CCC2(CC1)CN(C(=O)c1cccc(C#CC(C)(C)O)c1)CCN2C	-1
Clc1ccc(CO/N=C(\Cn2ccnc2)c2ccc(Cl)cc2Cl)c(Cl)c1	-83*!
CO[C@@H]1CCN(C(=O)CS(C)(=O)=O)[C@@H]2CCO[C@H]21	-4
Cc1nnc(Cn2nc(C3CCNCC3)n(Cc3ccccc3)c2=O)s1	-54
CCc1cnc(N2C[C@H]3[C@H](C(=O)NCC4CC4)CCS(=O)(=O)[C@H]3C2)nc1	-9
N#Cc1ccc(OCc2ccc(C(F)(F)F)cc2)cc1	-81*
O=C(NCc1ccncc1)c1cccc2[nH]cc(CN3CCSCC3)c12	-18
OCC1OC(n2cnc3c(NC4CCCC4)ncnc32)C(O)C1O (configuration not stated)	9
CC(=O)ON(CC(=O)Nc1ccccc1C(=O)c1ccccc1)C(C)=O	-77*
CC(=O)N1CCC2(CC1)NCCn1c(-c3ccnn3C)cnc12	-4
CCc1ccc(CNC(=O)c2nc(Nc3ccc(C)cc3)c3ccccc3n2)cc1	-55
Cc1cc(OCc2nc3ccccc3[nH]2)ccc1C(C)C	-87*
Cc1ccc(F)cc1CN1CC[C@@H]2OCCN(C(=O)c3cnccn3)[C@@H]2C1	-5
Cc1noc(C)c1CN1CCC2(CCC(=O)N2CCN(C)C)CC1	-82*
CC(=O)Nc1ccc(C(=O)N(c2ccc(C)cc2)C2(C(=O)NCc3ccccc3)CCN(C(C)=O)CC2)cc1	80
O=C(O)c1ccccc1O	7
SMILES	Tg IFNy HTS
CCN1CCC2(CC1)CC(NCc1nccn1C)c1ccccc12 (configuration not stated)	-3
Cc1ccc(-c2coc(-c3ccc(NC(=O)Nc4ccc5c(c4)OCO5)cc3)n2)c(C)c1	19
COc1ccc(CC(=O)Nc2ccc(-c3nc(-c4cc(C)ccc4C)co3)cc2)cc1	-11
CCOC(=O)N1CCC2(CC1)OC(=O)C(C)=C2C(=O)NCCN(C)C	137
Cc1ccc(-c2csc(NC(=O)c3ccccc3)n2)c(C)c1	49
CC(C)Cn1c(CN(C)Cc2ncc[nH]2)nc2ccccc21	-84*
Cc1cc(CN(C)Cc2nc3ccccc3n2C(C)c2ccccc2)n[nH]1 (configuration not stated)	-79*
CCCc1ccc(C(=O)N2Cc3c(CN4CCCCC4)nn(C)c3C2)cc1	-79*
O=C(CN1C(=O)CCc2cc(S(=O)(=O)N3CCCC3)ccc21)Nc1ccc(Cl)cc1	46
CC1(C)CC[C@]2(C(=O)O)CC[C@]3(C)C(=CCC4[C@@]5(C)CC[C@H](O)[C@@](C)(CO)C5CC[C@]43C)C2C1 (some centres not stated)	7
CCOC(=O)C(SC(=S)Nn1cnnc1)C(C)=O (configuration not stated)	0
CC(=O)Nc1ccc(C23CC4CC(CC(C4)C2)C3)c(C)c1	-57
CCOc1ccc(-c2nc3c(s2)CN(S(=O)(=O)c2ccccc2C)CC3)cc1	-94*
c1csc(-c2nccn2Cc2ccccc2-n2cccn2)c1	7
CC(=O)N1CCC2(CC1)CC(NS(=O)(=O)C1CC1)c1ccccc1O2 (configuration not stated)	7
O=S(=O)(c1cc(F)ccc1F)N1CCC2(CC1)Nc1ccc(Cl)cc1-n1cccc12	-36
CCOc1ccc(-c2nc3c(s2)CN(S(=O)(=O)c2ccc(F)cc2)CC3)cc1	43
C[C@@H](NC(=O)N1C[C@H](N(C)C)C[C@H]1CO)c1ccc(Cl)cc1	8
Cc1cc(Cl)ccc1OCCCC(=O)N1CCN(C)CC1	15
CC(=O)N1CCN(c2nc(C)cc(C)n2)CC1	17
CNS(=O)(=O)c1ccc(CN2CCN(Cc3cccc(F)c3)CC2)cc1	-3
O=c1nc(Nc2ccc(OC(F)(F)F)cc2)c2ccccc2o1	-62
Cc1oc2cc(OCc3ccc(F)cc3)ccc2c(=O)c1-c1ccc2c(c1)OCCCO2	-47
CC(=O)Nc1ccc(-c2cn(CCc3nc(C)c4c(n3)CCC4)nn2)cc1	3
C[C@@H]1CN([C@H](C)CO)C(=O)c2cc(NS(=O)(=O)c3cn(C)cn3)ccc2O[C@@H](C)CCCCO[C@H]1CN(C)Cc1ccc2c(c1)OCO2	126
SMILES	Tg IFNy HTS
CCOC1COC2(CCN(C(=O)c3csc(C)n3)CC2)C1 (configuration not stated)	-15
CC(C)c1nccc(CN2CCc3[nH]cnc3C2Cc2ccccc2)n1 (configuration not stated)	7
Cc1ccccc1-n1nc(C)c(CN(C)Cc2n[nH]c3c2CCCC3)c1C	-78*
CO[C@H]1CN(C)C(=O)c2cc(NC(=O)NC3CCCCC3)ccc2OC[C@H](C)N(CC2CCOCC2)C[C@@H]1C	9
O=C(Nc1ccccc1)c1cc2n(n1)CCN(C(=O)c1csnn1)C2	39
C=CCc1c(C)nc(SC)nc1Nc1ccc(C(=O)O)cc1	-7
C[C@H](NC(=O)Cc1cc(F)cc(F)c1)C(=O)N[C@@H]1C(=O)N(C)c2ccccc2-c2ccccc21	-83*
CCOC(=O)c1ccc(NC(=O)COc2nc(C)nc3ccccc23)cc1	-7
COc1ccc(Oc2cccc(F)c2CNC(=O)c2ccc(OC)cc2)cc1	-88*
Cc1oc2c(F)c(F)c(F)c(F)c2c1S(=O)(=O)Oc1ccc(C#N)cc1	5
COc1ccc(CN(C(=O)c2cc(-c3ccc(C)cc3)on2)C2CCN(C)CC2)cc1	-76*
CCCN1C(=O)CCc2cc(C(=O)N3CCOCC3)ccc21	-14
CCOC(=O)N1CCC2(CC1)OC(=O)C(C)=C2C(=O)NCCCN1CCCC1=O	113
CCOc1ccc(NC(=O)C(=O)NCCc2sc(-c3ccc(F)cc3)nc2C)cc1	-4
COc1ccccc1Nc1nc(-c2nnc(-c3ccccc3)o2)nc2ccccc12	-92*
Cc1ccc(S(=O)(=O)Nc2ccc3c(c2)C(=O)N([C@@H](C)CO)C[C@H](C)[C@@H](CN(C)Cc2ccc(C(F)(F)F)cc2)O3)cc1	-60
O=C(Cc1ccccc1)Nc1ccc(Cl)cc1	-60
CC[N+](CC)(CC)CCC(O)(c1ccccc1)C1CCCCC1 (configuration not stated)	22
c1ccc(-n2ncc3c(NC4CCCCCCCCCCC4)ncnc32)cc1	30
COc1ccc(Cc2nnc(NC(=O)c3sc4ccccc4c3Cl)s2)cc1OC	87
